Experimental data published in the supplement of paper PMC6555819.

Assays:
Assay in all cases: PBM binding z-score (relative to random genomic background probes); higher = stronger binding; sequences stand for … in GC…GCGATTGACAGCGTAGAATGAAGG
[1] = tested on: PPARg:RXRa DBDmut IVT, anti-RXR (DBD mutation: RXRa K156A/R161A, NR concentration 270 nM, RXRa partner concentration 90 nM)
Outline: (§1)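 Random background probes are the reference for binding z-scores. These scores derive from regression-normalized fluorescence on custom Agilent 4×180K protein-binding microarrays incubated 1 h with ligand-free nuclear receptor dimers. Binding was detected with antibodies against each partner (one per run).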

[2] = tested on: PPARg:RXRa IVT, anti-PPARg (NR concentration 270 nM, RXRa partner concentration 90 nM)
Outline: as §1

[3] = tested on: PPARg DBDmut:RXRa IVT, anti-PPARg (DBD mutation: PPARg1 K132A/R137A, NR concentration 270 nM, RXRa partner concentration 90 nM)
Outline: as §1

[4] = tested on: PPARg DBDmut IVT, anti-PPARg (DBD mutation: PPARg1 K132A/R137A, NR concentration 270 nM)
Outline: as §1

[5] = tested on: PPARg homodimer (NR concentration 180 nM)
Outline: as §1

[6] = tested on: PXR:RXRa (NR concentration 270 nM, RXRa partner concentration 90 nM)
Outline: as §1

[7] = tested on: PXR homodimer (NR concentration 270 nM)
Outline: as §1

[8] = tested on: RARa:RXR (NR concentration 270 nM, RXRa partner concentration 90 nM)
Outline: as §1

[9] = tested on: RARa homodimer (NR concentration 270 nM)
Outline: as §1

[10] = tested on: RARb:RXRa (NR concentration 270 nM, RXRa partner concentration 90 nM)
Outline: as §1

[11] = tested on: RARb homodimer (NR concentration 270 nM)
Outline: as §1

[12] = tested on: RARg:RXRa (NR concentration 270 nM, RXRa partner concentration 90 nM)
Outline: as §1

[13] = tested on: RARg homodimer (NR concentration 270 nM)
Outline: as §1

[14] = tested on: RXRa DBDmut IVT, anti-RXR (DBD mutation: RXRa K156A/R161A, NR concentration 90 nM)
Outline: as §1

[15] = tested on: RXRa homodimer (NR concentration 180 nM)
Outline: as §1

[16] = tested on: THRa:RXRa (NR concentration 90 nM, RXRa partner concentration 90 nM)
Outline: as §1

[17] = tested on: THRa homodimer (NR concentration 90 nM)
Outline: as §1

[18] = tested on: VDR homodimer (NR concentration 270 nM)
Outline: as §1

Sequence | PBM binding z-score [1] | PBM binding z-score [2] | PBM binding z-score [3] | PBM binding z-score [4] | PBM binding z-score [5] | PBM binding z-score [6] | PBM binding z-score [7] | PBM binding z-score [8] | PBM binding z-score [9] | PBM binding z-score [10] | PBM binding z-score [11] | PBM binding z-score [12] | PBM binding z-score [13] | PBM binding z-score [14] | PBM binding z-score [15] | PBM binding z-score [16] | PBM binding z-score [17] | PBM binding z-score [18]
CCTCGTTGGTCAAGGTCACACACGCTATAGGTAC | 1.3 | 2.58 | 1.08 | -0.102 | 3.26 | 4.25 | 1.82 | 4.63 | 2.69 | 4.18 | 4.51 | 4.58 | 5.23 | 1.8 | 4.83 | 4.05 | 4.37 | 3.86
CCTAGCAGGCCAATCTGGGCCACTCAAGGCTTGA | 2.99 | 2.85 | -0.703 | -1.73 | -0.99 | -1.04 | -1.05 | -1.11 | -0.723 | 0.0812 | -0.384 | -0.481 | -0.168 | -0.177 | -0.923 | 1.24 | -0.893 | -1.12
CCTGACGGGTCACTGACAGGTTATAGCATTTGGA | 1.12 | 1.82 | 0.147 | -0.292 | 3.03 | 3.08 | -0.179 | 4.01 | 0.536 | 3.69 | 2.98 | 5.4 | 4.25 | 1.04 | 4.25 | 2.44 | 0.0984 | 0.76
ATCTCCAGGTAACAAGTTCAGTGAAAGAGAGGAC | 0.841 | 1.17 | 1.63 | 1.37 | 1.7 | 1.73 | 2.04 | 1.05 | 1.49 | 1.76 | 2.16 | 1.92 | 1.39 | 0.944 | 1.12 | 1.96 | 1.49 | 3.33
GGAACGAGGGCAAGTTGGTAGCAGAGTTTGATGG | 3.6 | 2.34 | -0.479 | -0.423 | 0.722 | 0.696 | 0.853 | 0.662 | -0.182 | 2.79 | 1.6 | 1.27 | 2.08 | 2.05 | 0.826 | 1.41 | 0.26 | 1.91
ACATACGGGTCAACGAGGTTATAGCACGCGTATA | 3.32 | 4.26 | 2.04 | 0.961 | 2.67 | 5.01 | 2.89 | 5.03 | 1.03 | 3.99 | 3.66 | 5.55 | 5.24 | 2.49 | 5.71 | 3.82 | 0.951 | 3.69
ATCGAAAGGTCGAAGGTGAGTATACCCACCCGAA | 0.0439 | 2.38 | 0.373 | 0.686 | 1.04 | 2.96 | -0.372 | 3.94 | 0.591 | 3.82 | 2.51 | 4.29 | 3.81 | 0.771 | 5.16 | 2.27 | -0.0349 | 0.804
AGAATTAGGTTAAGATCAGGGAAACAGAATACAT | 6.07 | 5.8 | 2.12 | 1.83 | 1.72 | 0.514 | 0.846 | 0.922 | 1.26 | 1.03 | 0.701 | 1.04 | 1.09 | -0.0806 | 0.853 | 1.35 | 0.656 | 0.432
CCTAGCAGGCCAATCTGGCTCACTCAAGGCTTGA | 1.35 | 0.117 | -2.07 | -1.06 | -0.294 | -0.913 | -1.16 | -0.795 | -0.522 | -0.16 | -0.747 | -0.58 | -0.5 | -0.298 | -0.743 | -0.627 | -0.709 | -1.02
TGAATGAGGTTAAGGATCAGGGAACGTGGCGTCG | 1.6 | 2.61 | 0.781 | -0.105 | 0.99 | 1.08 | -0.0179 | 2.08 | 0.367 | 2.03 | 0.892 | 1.97 | 1.38 | 0.394 | 2.62 | 2.49 | 0.88 | 0.15
CCTATTAGTTGACCATAAAGGCAACCGAAGCTCG | 0.277 | 0.572 | 0.612 | 1.06 | 1.55 | 0.343 | 1.08 | 0.436 | 2.45 | 0.404 | 0.622 | 0.557 | 0.504 | 0.578 | 0.337 | 0.39 | 0.543 | 0.626
ACTAGCAGGCCACGGGTCACTCAAGATTAGTCCG | 1.77 | 3.02 | 0.251 | -0.351 | 0.555 | 1.52 | -0.598 | 2.05 | -0.386 | 2.17 | 2.64 | 2.22 | 2.04 | 0.0998 | 2.18 | 1.85 | 0.298 | 0.215
GCTGCTAGGTCAACTGATGGTCTGCTAAAGCTCG | 4.88 | 4.03 | 0.365 | -0.14 | 1.69 | 1.37 | -0.53 | 2.39 | 0.112 | 4.1 | 3.12 | 4.34 | 4.87 | 1.78 | 2.91 | 2.83 | 1.02 | -0.264
GGAACGCGGGCAAGTTGATAGCAGAGTTTGATGG | -0.223 | -0.448 | -0.461 | -1.56 | -0.831 | -0.588 | -0.209 | -0.839 | -1.25 | 0.294 | -0.349 | -0.36 | -0.0011 | 0.0062 | -0.242 | -0.844 | -0.922 | -0.495
TCTAGTTGGTCAAAGGTCACACTCTCGAAATGCG | 3.65 | 6.05 | 1.12 | 1.37 | 5.48 | 5.85 | 1.74 | 7.41 | 3.43 | 4.92 | 5.1 | 6.72 | 5.71 | 1.96 | 7.91 | 4.01 | 2.1 | 2.53
